A short description of assay [1]: A CellTox Green Cytotoxicity Assay to monitor cytotoxicity in HEK293 cells - 32 hour (AID 1224881). Note: nearly all actives have a fitted effect of over 40% in size. Note: potency is the fitted concentration of half-maximal effect. The method in brief:
(§1)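 Fluorescence from a DNA-binding dye excluded by viable cells was measured repeatedly in the same HEK293 wells (600 cells/well) during continuous compound exposure at 37 C. Each assay gives one read point: 0, 8, 16, 24, 32 or 40 h.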

Assay [2] in a line: A CellTox Green Cytotoxicity Assay to monitor cytotoxicity in HepG2 cells - 32 hour (AID 1224883). Note: nearly all actives have a fitted effect of over 50% in size. Note: potency is the fitted concentration of half-maximal effect. The method in brief:
(§2)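 Real-time cytotoxicity: fluorescence of a cell-impermeant cyanine dye binding DNA of dead HepG2 cells, measured repeatedly (0–40 h) during compound exposure at 37 C. Cells seeded 600/well with reagent, dosed after 5 h.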

Assay [3] in a line: A CellTox Green Cytotoxicity Assay to monitor cytotoxicity in HEK293 cells - 8 hour (AID 1224884). Note: nearly all actives have a fitted effect of over 35% in size. The method in brief: as §1
The nature of assay [4]: qHTS RealTime-Glo MT Cell Viability Assay in HepG2 cells - 16 hour (AID 1224885). Note: nearly all actives have a fitted effect of over 50% in size. Note: potency is the fitted concentration of half-maximal effect. The method in brief:
(§3)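 Viability was tracked continuously by NanoLuc luminescence from prosubstrate reduced by living HepG2 cells, at successive time points over 40 h of compound exposure. Cells with reagent were preincubated 5 h at 37 °C before compound addition.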
In general terms: In qHTS, concentration-response curves come from the screen itself.

Assay [5] in a line: A CellTox Green Cytotoxicity Assay to monitor cytotoxicity in HEK293 cells - 16 hour (AID 1224888). Note: nearly all actives have a fitted effect of over 35% in size. Note: potency is the fitted concentration of half-maximal effect. In outline:
as §1

A short description of assay [6]: qHTS RealTime-Glo MT Cell Viability Assay in HepG2 cells - 0 hour (AID 1224889). Note: nearly all actives have a fitted effect of over 50% in size. In outline: as §3
The nature of assay [7]: A CellTox Green Cytotoxicity Assay to monitor cytotoxicity in HepG2 cells - 8 hour (AID 1224890). Note: nearly all actives have a fitted effect of over 45% in size. Note: potency is the fitted concentration of half-maximal effect. In outline: as §2
The nature of assay [8]: A CellTox Green Cytotoxicity Assay to monitor cytotoxicity in HepG2 cells - 0 hour (AID 1224882). Note: nearly all actives have a fitted effect of over 35% in size. In outline: as §2
A short description of assay [9]: qHTS RealTime-Glo MT Cell Viability Assay in HEK293 cells - 24 hour (AID 1224886). For activity change, negative = cytotoxicity: top concentration of the series differs between compounds. Note: nearly all actives have a fitted effect of over 50% in size. Note: potency is the fitted concentration of half-maximal effect. The method in brief: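 Viability tracked continuously by luminescence as live cells reduce a prosubstrate for NanoLuc; HEK293 cells preincubated 5 h, compound-treated at 37 C, and read at 0, 8, 16, 24, 32 and 40 h.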
Assay [10] in a line: qHTS RealTime-Glo MT Cell Viability Assay in HEK293 cells - 8 hour (AID 1224887). For activity change, negative = cytotoxicity: top concentration of the series differs between compounds. Note: nearly all actives have a fitted effect of over 50% in size. Note: potency is the fitted concentration of half-maximal effect. The method in brief:
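Luminescence, which tracks viable cell number through reduction of the prosubstrate to a NanoLuc substrate, was read over continuous 37 C culture. Cells (600/well) were premixed with reagent and rested 5 h before 23 nL of compound in DMSO was pinned.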

“And” between values parts separate entries of the source, which are not always exact repeats. Equal entries are not always repeated. Records with an inconclusive call do not appear. The source holds several records for some structures; these can differ, active in one and inactive in another. The source made the active and inactive calls. Calls come from the whole dose curve; as a rule, active = well fitted curve in the direction sought with a large enough effect in the repeat runs; inconclusive = weak or mixed curves; inactive = no such curve, though single readings can be large; an effect the other way counts as inactive or inconclusive.
% is set by controls: 0 for no effect and ±100 for the full control effect.

Regarding `COC(=O)c1c(Cl)c(Cl)c(C(=O)OC)c(Cl)c1Cl`, the Potency result in assay [1] is “inactive and 43.6 µM (active)”; in [7] it was “inactive and 110 nM (active)”. The Potency entry in [2], in assay [3], in assay [4], in [5] and in assay [6] was “inactive” throughout.
For the compound `CC(C[N+](C)(C)C)OC(N)=O` (configuration not stated), the Potency entry in [1], in [2], in [3], in assay [5] and in assay [6] was “inactive” each time.
For `Cn1cc(S(C)=O)c(=O)c2ccc(F)cc21` (configuration not stated), the Potency entry in assay [8], in assay [2], in [3], in assay [4], in assay [9] and in assay [10] was “inactive” throughout. Besides, the Potency result in assay [5], in assay [6] and in assay [7] was “inactive” in each case.
Regarding `CC(C)CNCC(C)C`, the Potency result in assay [1], in assay [2], in assay [3], in [4], in [9] and in [5] was “inactive” each time. Besides, the Potency entry in assay [6] and in [7] was “inactive” each time.
On to `CCCCCCCCS(=O)(=O)Cl`, for which the Potency result in [1], in assay [2], in [3], in [9], in assay [10] and in assay [5] was “inactive” in each case. Further, the Potency result in assay [6] and in [7] was “inactive” each time.
On to `CCCc1cc(C(N)=S)ccn1`, for which the Potency entry in assay [1], in [2], in assay [3], in assay [4], in assay [10] and in [5] was “inactive” in each case. Moreover, the Potency entry in [6] and in assay [7] was “inactive” in each case.
With `CCn1nc(C(=O)O)c(=O)c2cc3c(cc21)OCO3`, the Potency result in [1], in assay [2], in assay [3], in assay [4], in [5] and in assay [6] was “inactive” in each case. In assay [7], the Potency entry is “inactive”.
As to `CCc1ccc(O)c(OC)c1`, the Potency entry in assay [1], in assay [2], in assay [3], in [9], in assay [10] and in assay [5] was “inactive” in each case. The Potency entry in assay [6] and in assay [7] was “inactive” in each case.
Take `COC(=O)NN`: the Potency entry in assay [1], in [2], in [3], in [4], in assay [9] and in assay [10] was “inactive” each time. The Potency result in assay [5], in assay [6] and in assay [7] was “inactive” each time.
On to `NCCCNCCSP(=O)(O)O`, for which the cytotoxicity in assay [8] is 1.75% [at 6.97 µM] (inactive). The cytotoxicity increase in [2] was -8.01% [at 6.97 µM] (inactive); in assay [3], 3.38% [at 6.97 µM] (inactive); in assay [7], 0.329% [at 6.97 µM] (inactive). The activity change, negative = cytotoxic in assay [4] is 0.263% [at 6.97 µM] (inactive). The activity change, negative = cytotoxicity in assay [9] is 4.08% [at 6.97 µM] (inactive); in [10] it was 2.94% [at 6.97 µM] (inactive); in [6], -0.885% [at 6.97 µM] (inactive). The activity change in assay [5] is -4.83% [at 6.97 µM, stronger effect = higher value] (inactive).
`CN(C)CCCN1c2ccccc2CCc2ccc(Cl)cc21`: the Potency in assay [1] was 49 µM (active) and 26.8 µM (active); in assay [2], 34.7 µM (active) and 23.9 µM (active); in [4] it was 49 µM (active); in assay [10], 43.6 µM (active) and inactive; in assay [5] it was 54.9 µM (active) and 23.9 µM (active). In addition, the Potency result in assay [7] was “inactive”.
With `COc1cc(C(=O)N2CCCCCCC2)cc(OC)c1OC`, the Potency result in assay [8], in assay [2], in assay [3], in assay [4], in [9] and in [10] was “inactive” each time. The Potency result in [5], in assay [6] and in [7] was “inactive” in each case.
For `C/C=C(\C)C#N`, the Potency entry in assay [8], in [2], in [3], in assay [4], in assay [5] and in [6] was “inactive” in each case. In addition, the Potency result in assay [7] is “inactive”.
Regarding `CCCCNC(=O)NCCCC`, the Potency result in assay [8], in [2], in [3], in assay [4], in [9] and in assay [5] was “inactive” each time. The Potency result in assay [6] and in [7] was “inactive” throughout.
Take `CCC=O`: the Potency result in assay [8], in assay [2], in assay [3], in [4], in [9] and in assay [10] was “inactive” in each case. The Potency result in assay [5], in assay [6] and in assay [7] was “inactive” throughout.
In the case of `C[N+](C)(C)CC(O)CC(=O)[O-]` (configuration not stated), the Potency result in assay [8], in [2], in assay [3], in assay [9], in assay [10] and in assay [5] was “inactive” each time. The Potency result in assay [6] and in assay [7] was “inactive” throughout.
Regarding `C1CN(CCOCCN2CCOCC2)CCO1`, the Potency result in assay [2], in [3], in assay [4], in assay [9], in assay [10] and in assay [5] was “inactive” in each case. Moreover, the Potency entry in assay [6] and in assay [7] was “inactive” in each case.
Consider `CC(C)(C)c1ccc(O)c(O)c1`, for which the Potency entry in [8], in [2], in [3], in assay [5], in assay [6] and in assay [7] was “inactive” throughout. The Potency in [9] was 22.6 µM (active) and 13.8 µM (active); in assay [10] it was 40.2 µM (active) and 45.3 µM (active).
Regarding `NS(=O)(=O)c1cc2c(cc1Cl)NC(C1CC3C=CC1C3)NS2(=O)=O` (configuration not stated), the Potency result in [2], in [3], in assay [4], in assay [9], in assay [5] and in assay [6] was “inactive” each time. For the same compound, the Potency entry in assay [7] is “inactive”.
For `Cc1ccc(=O)n(-c2ccccc2)c1`, the Potency entry in assay [8], in assay [2], in [3], in assay [4], in assay [10] and in assay [5] was “inactive” in each case. Besides, the Potency result in assay [6] and in assay [7] was “inactive” in each case.
Turning to `COc1ccc2c(c1)CCCC2=O`, the Potency entry in assay [8], in assay [2], in assay [3], in assay [4], in assay [9] and in assay [10] was “inactive” each time. Besides, the Potency entry in assay [5], in assay [6] and in [7] was “inactive” each time.
As for `Nc1c2c(nc3ccccc13)CCCC2O` (configuration not stated), the Potency result in assay [2], in [3], in [4], in assay [9], in assay [5] and in assay [6] was “inactive” in each case. The Potency entry in [7] is “inactive”.
